# Results from PubChem BioAssay (EPA / NIEHS).
# Several values for one entry are separate records, joined by “and”; a condition that tells them apart may be missing. Equal values may be shown once. Records with an inconclusive call do not appear. Where a structure was tested more than once in an assay, its records may differ in their call. Activity calls are given as the source filed them. Rule for the calls, unless noted: active = hit-call score of the fitted dose curve at least 0.9, where 1 is the maximum; inactive = score below 0.9.
# Key:
# [1] = ATG_NFI_CIS: Attagene CIS-FACTORIAL HepG2 Assay for human Nuclear Factor I (NFI) (AID 2282989); settings: HepG2 cis-regulatory reporter, NFI response element transcription; actives raise or lower the signal
# Outline: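 HepG2, transient MRTU, 24 h exposure; RNA→cDNA→PCR→FAM label→HpaI→CE fluorescence. Bidirectional fit, DMSO = baseline.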
# [2] = molecular target: Myc proto-oncogene protein (Homo sapiens) (UniProt P01106); assay: ATG_Myc_CIS: Attagene CIS-FACTORIAL HepG2 Assay for human Myelocytomatosis (Myc) Proto-Oncogene Transcription Factor (AID 2282990); settings: HepG2, Attagene cis-reporter transcription factor activity; actives raise or lower the signal
# Chain of Myc proto-oncogene protein (Homo sapiens) (P01106 whole entry, looked up): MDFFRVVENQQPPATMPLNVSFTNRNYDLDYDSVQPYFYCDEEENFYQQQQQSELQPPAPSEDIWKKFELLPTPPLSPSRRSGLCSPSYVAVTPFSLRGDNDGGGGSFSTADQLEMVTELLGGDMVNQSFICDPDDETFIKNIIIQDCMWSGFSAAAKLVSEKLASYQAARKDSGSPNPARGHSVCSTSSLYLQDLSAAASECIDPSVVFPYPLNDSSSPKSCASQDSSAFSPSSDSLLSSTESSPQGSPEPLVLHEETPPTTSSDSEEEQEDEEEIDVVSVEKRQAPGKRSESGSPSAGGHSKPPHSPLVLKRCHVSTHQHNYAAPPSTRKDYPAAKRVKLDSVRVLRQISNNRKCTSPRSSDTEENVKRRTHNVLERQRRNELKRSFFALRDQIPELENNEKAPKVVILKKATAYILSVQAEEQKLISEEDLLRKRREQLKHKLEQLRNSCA
# Outline: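 Multiplexed cis-reporter transcription in HepG2 cells after 24 h chemical treatment. Reporter mRNA measured by RT-PCR and capillary electrophoresis fluorescence; activity fitted bidirectionally against DMSO control.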
# [3] = ATG_NF_kB_CIS: Attagene CIS-FACTORIAL HepG2 Assay for human Nuclear Factor Kappa B (NF-kB) (AID 2282991); settings: HepG2 Attagene cis-factorial NF-kB reporter mRNA; actives raise or lower the signal
# Outline: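 HepG2 cells transiently transfected with multiplexed cis-element reporter units measuring endogenous transcription factor activity; reporter mRNA read 24 h after dosing by RT-PCR, fluorescent labelling, HpaI digestion and capillary electrophoresis. Bidirectional fit against DMSO baseline.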
# [4] = ATG_NRF2_ARE_CIS: Attagene CIS-FACTORIAL HepG2 Assay for human Nuclear Factor Erythroid 2 Related Factor 2 (NFR2) response to Antioxidant Response Elements (ARE) (AID 2282992); settings: HepG2 Attagene ARE/NRF2 reporter, transcription factor activity; actives raise or lower the signal
# Outline: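 Readout: reporter mRNA quantified by RT-PCR plus FAM-labelled primer extension, HpaI digestion and capillary electrophoresis, 24 h after dosing transfected HepG2 cells. Gain or loss of signal is fitted bidirectionally against DMSO baseline.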
# [5] = ATG_Oct_MLP_CIS: Attagene CIS-FACTORIAL HepG2 Assay for human Octamer-Binding Transcription Factor (Oct) (AID 2282993); settings: HepG2 Attagene cis-factorial Oct reporter, mRNA; actives raise or lower the signal
# Outline: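 Multiplexed cis-reporter assay in human liver HepG2 cells, 24 h incubation. Reporter RNA amplified and labelled, then resolved by capillary electrophoresis; DMSO serves as negative control and baseline.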
# [6] = molecular target: Cellular tumor antigen p53 (Homo sapiens) (UniProt P04637); assay: ATG_p53_CIS: Attagene CIS-FACTORIAL HepG2 Assay for human p53 Transcription Factor (AID 2282994); settings: HepG2 p53 cis-element reporter, Attagene mRNA; actives raise or lower the signal
# Chain of Cellular tumor antigen p53 (Homo sapiens) (P04637 whole entry, looked up): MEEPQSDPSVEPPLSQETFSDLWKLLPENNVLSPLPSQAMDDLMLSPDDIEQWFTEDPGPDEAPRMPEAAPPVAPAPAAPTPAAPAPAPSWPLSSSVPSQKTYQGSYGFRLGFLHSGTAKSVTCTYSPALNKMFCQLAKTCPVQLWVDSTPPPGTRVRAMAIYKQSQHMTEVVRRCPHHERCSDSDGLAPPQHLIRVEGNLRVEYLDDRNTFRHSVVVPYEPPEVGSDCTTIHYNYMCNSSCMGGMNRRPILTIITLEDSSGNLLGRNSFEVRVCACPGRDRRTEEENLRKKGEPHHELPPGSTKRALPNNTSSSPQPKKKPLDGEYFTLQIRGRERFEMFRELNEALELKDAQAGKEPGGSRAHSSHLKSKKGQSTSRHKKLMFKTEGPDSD
# Outline: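 Read-out: reporter mRNA by RT-PCR plus capillary electrophoresis with fluorescence detection. Human HepG2 liver cells carried transfected multi-reporter cis-element constructs, dosed 24 h. Gain or loss of signal fitted bidirectionally against DMSO control.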
# [7] = molecular target: human Peroxisome Proliferator-activated Receptor alpha (PPARa), PPARA (gene 5465) (UniProt Q07869); assay: ATG_PPARa_TRANS: Attagene TRANS-FACTORIAL HepG2 Assay for human Peroxisome Proliferator-activated Receptor alpha (PPARa) (AID 2283001; active = hit-call score of the fitted dose curve at least 0.9, where 1 is the maximum;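 for AC50: potency for gain of reporter signal over DMSO so agonist or activator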)
# Chain of human Peroxisome Proliferator-activated Receptor alpha (PPARa), PPARA (gene 5465) (Q07869 whole entry, looked up, the tested form may be a part): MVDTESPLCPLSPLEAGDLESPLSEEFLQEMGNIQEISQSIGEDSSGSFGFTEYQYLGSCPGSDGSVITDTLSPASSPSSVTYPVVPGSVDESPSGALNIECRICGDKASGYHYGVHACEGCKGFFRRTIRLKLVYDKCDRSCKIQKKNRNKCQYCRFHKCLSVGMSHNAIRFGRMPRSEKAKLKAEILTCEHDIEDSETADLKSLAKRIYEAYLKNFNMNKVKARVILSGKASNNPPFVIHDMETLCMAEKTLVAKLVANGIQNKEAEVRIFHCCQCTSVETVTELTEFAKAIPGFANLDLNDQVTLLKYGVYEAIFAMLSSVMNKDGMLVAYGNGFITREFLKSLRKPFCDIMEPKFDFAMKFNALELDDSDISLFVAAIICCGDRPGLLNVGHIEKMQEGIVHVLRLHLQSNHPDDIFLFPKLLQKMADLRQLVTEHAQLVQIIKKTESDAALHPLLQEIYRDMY
# Outline: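 Exposure: 24 h, transiently transfected HepG2 cells. Endpoint: GAL4-UAS reporter mRNA, RT-PCR with capillary electrophoresis fluorescence. Baseline: DMSO; increases fitted.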
# [8] = molecular target: human Peroxisome Proliferator-activated Receptor delta (PPARd), PPARD (gene 5467) (UniProt Q03181); assay: ATG_PPARd_TRANS: Attagene TRANS-FACTORIAL HepG2 Assay for human Peroxisome Proliferator-activated Receptor delta (PPARd) (AID 2283002; active = hit-call score of the fitted dose curve at least 0.9, where 1 is the maximum)
# Chain of human Peroxisome Proliferator-activated Receptor delta (PPARd), PPARD (gene 5467) (Q03181 whole entry, looked up, the tested form may be a part): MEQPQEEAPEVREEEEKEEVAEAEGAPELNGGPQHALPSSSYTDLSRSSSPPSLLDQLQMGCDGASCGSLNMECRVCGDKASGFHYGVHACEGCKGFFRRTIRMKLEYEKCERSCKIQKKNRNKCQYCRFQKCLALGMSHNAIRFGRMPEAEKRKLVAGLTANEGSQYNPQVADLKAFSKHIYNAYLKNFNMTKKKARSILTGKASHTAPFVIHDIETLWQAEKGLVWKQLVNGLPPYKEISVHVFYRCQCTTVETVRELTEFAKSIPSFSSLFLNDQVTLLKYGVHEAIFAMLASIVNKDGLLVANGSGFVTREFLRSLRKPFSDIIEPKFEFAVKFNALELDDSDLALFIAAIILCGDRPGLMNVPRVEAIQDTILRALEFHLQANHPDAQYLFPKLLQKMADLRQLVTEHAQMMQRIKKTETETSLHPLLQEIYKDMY
# Outline: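 Multiplexed trans-activation format: HepG2 liver cells expressing exogenous NR-Gal4 chimeras and GAL4-UAS reporters were exposed for 24 h. Reporter mRNA was detected by RT-PCR with capillary electrophoresis fluorescence; activity fitted as gain of signal relative to DMSO.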
# [9] = molecular target: Peroxisome proliferator-activated receptor gamma (Homo sapiens) (UniProt P37231); assay: ATG_PPARg_TRANS: Attagene TRANS-FACTORIAL HepG2 Assay for human Peroxisome Proliferator-activated Receptor-gamma (PPARg) (AID 2283007; active = hit-call score of the fitted dose curve at least 0.9, where 1 is the maximum)
# Chain of Peroxisome proliferator-activated receptor gamma (Homo sapiens) (P37231 whole entry, looked up, the tested form may be a part): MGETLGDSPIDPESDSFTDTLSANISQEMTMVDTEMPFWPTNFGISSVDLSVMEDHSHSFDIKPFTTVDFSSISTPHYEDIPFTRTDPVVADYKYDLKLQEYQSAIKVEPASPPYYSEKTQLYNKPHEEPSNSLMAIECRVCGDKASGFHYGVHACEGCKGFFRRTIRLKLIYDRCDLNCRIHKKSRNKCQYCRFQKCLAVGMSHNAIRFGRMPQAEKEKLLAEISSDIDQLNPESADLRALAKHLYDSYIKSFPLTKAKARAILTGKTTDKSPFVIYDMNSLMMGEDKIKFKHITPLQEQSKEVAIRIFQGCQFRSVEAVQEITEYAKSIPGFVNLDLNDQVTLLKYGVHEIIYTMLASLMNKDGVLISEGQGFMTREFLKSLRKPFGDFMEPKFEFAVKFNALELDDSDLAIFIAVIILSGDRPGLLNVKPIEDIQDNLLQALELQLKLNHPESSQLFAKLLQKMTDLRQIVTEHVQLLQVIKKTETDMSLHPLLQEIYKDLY
# Outline: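 HepG2 cells transiently transfected with multiplexed GAL4-UAS reporter units and exogenous chimeric NR-Gal4 proteins; reporter mRNA quantified after 24 h compound exposure by RT-PCR, fluorescent labelling, HpaI digestion and capillary electrophoresis; gain-of-signal fitted versus DMSO baseline.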
# [10] = molecular target: human RAR-related Orphan Receptor beta (RORb), RORB (gene 6096) (UniProt Q92753); assay: ATG_RORb_TRANS: Attagene TRANS-FACTORIAL HepG2 Assay for human RAR-related Orphan Receptor beta (RORb) (AID 2283010; active = hit-call score of the fitted dose curve at least 0.9, where 1 is the maximum)
# Chain of human RAR-related Orphan Receptor beta (RORb), RORB (gene 6096) (Q92753 whole entry, looked up, the tested form may be a part): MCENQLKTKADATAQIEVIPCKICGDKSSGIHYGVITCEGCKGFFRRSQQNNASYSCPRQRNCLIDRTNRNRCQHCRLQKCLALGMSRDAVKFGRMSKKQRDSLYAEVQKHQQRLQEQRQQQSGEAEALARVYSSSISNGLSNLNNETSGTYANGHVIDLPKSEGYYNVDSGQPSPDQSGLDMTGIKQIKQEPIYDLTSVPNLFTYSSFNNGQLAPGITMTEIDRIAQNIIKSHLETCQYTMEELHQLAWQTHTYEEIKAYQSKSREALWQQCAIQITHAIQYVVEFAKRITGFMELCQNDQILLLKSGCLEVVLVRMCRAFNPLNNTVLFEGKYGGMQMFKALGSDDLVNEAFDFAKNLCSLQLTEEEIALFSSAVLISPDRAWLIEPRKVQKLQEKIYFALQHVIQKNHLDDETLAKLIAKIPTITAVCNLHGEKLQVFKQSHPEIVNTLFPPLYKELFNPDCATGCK
# Outline: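 Multiplexed transcription-factor reporter assay: HepG2 cells transiently carrying NR-Gal4/GAL4-UAS constructs, 24 h treatment, mRNA quantified by RT-PCR plus capillary electrophoresis fluorescence; activity scored as induction over DMSO.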
# [11] = molecular target: human Retinoic Acid Receptor beta (RARb), RARB (gene 5915) (UniProt P10826); assay: ATG_RARb_TRANS: Attagene TRANS-FACTORIAL HepG2 Assay for human Retinoic Acid Receptor beta (AID 2283004; active = hit-call score of the fitted dose curve at least 0.9, where 1 is the maximum)
# Chain of human Retinoic Acid Receptor beta (RARb), RARB (gene 5915) (P10826 whole entry, looked up, the tested form may be a part): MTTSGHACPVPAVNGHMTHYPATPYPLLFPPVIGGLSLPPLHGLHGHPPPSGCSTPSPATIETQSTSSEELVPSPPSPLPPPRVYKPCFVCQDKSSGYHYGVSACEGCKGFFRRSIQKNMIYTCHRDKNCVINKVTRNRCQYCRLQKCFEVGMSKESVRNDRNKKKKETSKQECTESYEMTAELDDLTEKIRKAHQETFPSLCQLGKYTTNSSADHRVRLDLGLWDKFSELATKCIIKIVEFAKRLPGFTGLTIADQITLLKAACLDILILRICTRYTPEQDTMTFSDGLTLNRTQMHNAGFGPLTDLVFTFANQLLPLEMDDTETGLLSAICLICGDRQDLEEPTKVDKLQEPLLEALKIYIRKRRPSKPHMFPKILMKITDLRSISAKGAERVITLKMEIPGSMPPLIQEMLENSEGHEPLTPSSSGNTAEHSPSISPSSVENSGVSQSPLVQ
# Outline: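 HepG2 cells transiently transfected with multiplexed GAL4-UAS reporter units expressing chimeric NR–Gal4 fusions; 24 h compound exposure. Reporter mRNA quantified by RT-PCR, 6-FAM labelling, HpaI digestion and capillary electrophoresis; gain-of-signal fitted against DMSO baseline.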
# [12] = molecular target: Retinoic acid receptor alpha (Homo sapiens) (UniProt P10276); assay: ATG_RARa_TRANS: Attagene TRANS-FACTORIAL HepG2 Assay for human Retinoic Acid Receptor alpha (RARa) (AID 2283005; active = hit-call score of the fitted dose curve at least 0.9, where 1 is the maximum)
# Chain of Retinoic acid receptor alpha (Homo sapiens) (P10276 whole entry, looked up, the tested form may be a part): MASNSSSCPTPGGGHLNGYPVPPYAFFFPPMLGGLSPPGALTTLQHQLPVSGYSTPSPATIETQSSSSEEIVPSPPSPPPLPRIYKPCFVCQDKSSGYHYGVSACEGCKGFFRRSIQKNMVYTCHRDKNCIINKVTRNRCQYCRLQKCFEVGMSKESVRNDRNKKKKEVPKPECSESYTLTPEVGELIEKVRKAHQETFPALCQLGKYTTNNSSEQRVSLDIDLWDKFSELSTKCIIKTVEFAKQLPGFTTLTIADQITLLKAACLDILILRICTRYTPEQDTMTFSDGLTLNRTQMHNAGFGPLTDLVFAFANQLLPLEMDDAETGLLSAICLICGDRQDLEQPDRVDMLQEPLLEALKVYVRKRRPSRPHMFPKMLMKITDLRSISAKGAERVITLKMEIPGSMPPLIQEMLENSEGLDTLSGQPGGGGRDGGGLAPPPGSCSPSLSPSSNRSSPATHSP
# Outline: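 HepG2 cells transiently transfected with multiple reporter units expressing chimeric RARα-GAL4 fusion, with GAL4-UAS-driven reporters. After 24 h compound exposure, reporter mRNA induction quantified by RT-PCR and capillary electrophoresis with fluorescent labeling; gain-of-signal fitted relative to DMSO control.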
# [13] = molecular target: Nuclear receptor subfamily 1 group I member 2 (Homo sapiens) (UniProt O75469); assay: ATG_PXR_TRANS: Attagene TRANS-FACTORIAL HepG2 Assay for human Pregnane X Receptor (PXR) (AID 2283008; active = hit-call score of the fitted dose curve at least 0.9, where 1 is the maximum)
# Chain of Nuclear receptor subfamily 1 group I member 2 (Homo sapiens) (O75469 whole entry, looked up, the tested form may be a part): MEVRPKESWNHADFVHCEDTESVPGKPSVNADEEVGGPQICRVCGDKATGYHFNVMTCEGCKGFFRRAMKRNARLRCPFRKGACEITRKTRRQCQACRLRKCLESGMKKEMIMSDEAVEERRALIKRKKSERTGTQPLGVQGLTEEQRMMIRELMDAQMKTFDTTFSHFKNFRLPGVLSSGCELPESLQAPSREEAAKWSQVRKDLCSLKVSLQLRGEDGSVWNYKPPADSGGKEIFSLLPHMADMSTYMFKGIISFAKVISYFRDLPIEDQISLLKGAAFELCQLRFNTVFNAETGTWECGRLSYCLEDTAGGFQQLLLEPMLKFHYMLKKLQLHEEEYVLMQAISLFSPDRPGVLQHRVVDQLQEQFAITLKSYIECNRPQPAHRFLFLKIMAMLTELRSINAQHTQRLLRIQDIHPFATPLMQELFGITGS
# Outline: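 Trans-factorial format: exogenous NR-Gal4 fusion activity, not endogenous factor, in transfected human HepG2 liver cells. After 24 h dosing, RNA isolated, reverse-transcribed, amplified and resolved by capillary electrophoresis; induction scored versus DMSO.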
# [14] = molecular target: human Retinoic Acid Receptor gamma (RARg), RARG (gene 5916) (UniProt P13631); assay: ATG_RARg_TRANS: Attagene TRANS-FACTORIAL HepG2 Assay for human Retinoic Acid Receptor gamma (RARg) (AID 2283009; active = hit-call score of the fitted dose curve at least 0.9, where 1 is the maximum;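 for AC50: AC50 is for reporter induction above DMSO meaning RARg activation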)
# Chain of human Retinoic Acid Receptor gamma (RARg), RARG (gene 5916) (P13631 whole entry, looked up, the tested form may be a part): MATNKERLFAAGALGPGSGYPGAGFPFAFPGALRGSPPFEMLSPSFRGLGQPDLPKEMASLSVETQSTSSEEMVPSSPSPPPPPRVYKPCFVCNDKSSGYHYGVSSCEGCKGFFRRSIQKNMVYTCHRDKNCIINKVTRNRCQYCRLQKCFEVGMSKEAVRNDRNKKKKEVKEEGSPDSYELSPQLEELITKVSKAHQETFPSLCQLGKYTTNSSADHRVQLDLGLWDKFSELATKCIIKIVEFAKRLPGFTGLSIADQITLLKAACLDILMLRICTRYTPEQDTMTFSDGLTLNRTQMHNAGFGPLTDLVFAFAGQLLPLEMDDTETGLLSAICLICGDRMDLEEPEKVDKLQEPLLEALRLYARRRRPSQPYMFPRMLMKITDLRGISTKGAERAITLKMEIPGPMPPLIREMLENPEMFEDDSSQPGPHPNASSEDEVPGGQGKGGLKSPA
# Outline: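 Gain-of-signal relative to DMSO is reported from fluorescent capillary electrophoresis of RT-PCR reporter products. These came from HepG2 cells expressing transfected RARg-GAL4 chimeras with UAS reporters, harvested 24 h after dosing.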
# [15] = BSK_3C_TissueFactor: BioMAP Diversity Plus: 3C Assay for Tissue Factor Biomarker Activity (AID 2282997); settings: BioMAP 3C HUVEC, tissue factor biomarker readout; actives raise or lower the signal
# Outline: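 Readout: Tissue Factor ELISA. Cells: human primary umbilical vein endothelium. Time: 24 h after dosing. Analysis: bidirectional fit, DMSO baseline.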
# [16] = BSK_3C_uPAR: BioMAP Diversity Plus: 3C Assay for Urokinase-type plasminogen activator receptor (uPAR) Biomarker Activity (AID 2282998); settings: BioMAP 3C HUVEC, uPAR biomarker ELISA; actives raise or lower the signal
# Outline: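 Dose primary human umbilical vein endothelial cells, incubate 24 h, measure cell-surface uPAR by ELISA, then fit the signal in both directions against the DMSO negative control.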
# [17] = BSK_3C_VCAM1: BioMAP Diversity Plus: 3C Assay for Vascular cell adhesion molecule 1 (VCAM1) Biomarker Activity (AID 2282999); settings: BioMAP 3C HUVEC, VCAM1 ELISA, cytokine-stimulated; actives raise or lower the signal
# Outline: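 Vascular primary endothelium (human umbilical vein) was exposed to chemicals and assayed 24 h later. VCAM-1 levels came from ELISA, with DMSO serving as baseline for bidirectional fitting.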
# [18] = read-out: Intercellular Adhesion Molecule 1 (ICAM1), ICAM1 (gene 3383); assay: BSK_3C_ICAM1: BioMAP Diversity Plus: 3C Assay for Intercellular Adhesion Molecule 1 (ICAM1) Biomarker Activity (AID 2283003); settings: primary human endothelial cells (HUVEC); actives raise or lower the signal
# Outline: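 Using DMSO as baseline, bidirectional curve fitting was applied to ICAM-1 ELISA signals from HUVEC in the 3C system, measured 24 h after compound addition.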
# [19] = BSK_3C_Proliferation: Cell Proliferation Assessment in the BioMAP Diversity Plus: 3C Assay (AID 2283006); settings: primary human endothelial cells (HUVEC);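 for AC50: potency may reflect either rise or fall in cell number versus DMSO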
# Outline: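 Measured here: sulforhodamine B (0.1%) staining of TCA-fixed sub-confluent umbilical vein endothelial cultures 48 h post-dosing, absorbance 560 nm. DMSO served as negative control and baseline; both signal gain and loss were modelled.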
# [20] = BSK_4H_Eotaxin3: BioMAP Diversity Plus: 4H Assay for Eotaxin 3 Biomarker Activity (AID 2283000); settings: primary human endothelial cells (HUVEC); actives raise or lower the signal;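 for outcome: CCL26 protein level quantified by ELISA in parallel with SRB cytotoxicity check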
# Outline: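 HUVEC, 24 h post-dose, ELISA for Eotaxin-3/CCL26. Gain or loss of signal fitted bidirectionally vs DMSO baseline.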
smiles,measurement,setting,value
C[C@H]1O[C@@H](O[C@H]2[C@@H](O)C[C@H](O[C@H]3[C@@H](O)C[C@H](O[C@H]4CC[C@@]5(C)[C@H](CC[C@@H]6[C@@H]5CC[C@]5(C)[C@@H](C7=CC(=O)OC7)CC[C@]65O)C4)O[C@@H]3C)O[C@@H]2C)C[C@H](O)[C@@H]1O,AC50,[1],0.171 µM (active)
same,AC50,[2],23.9 µM (active)
same,outcome,[3],inactive
same,outcome,[4],inactive
same,AC50,[5],0.592 µM (active)
same,outcome,[6],inactive
same,AC50,[7],0.0564 µM (active)
same,outcome,[8],inactive
same,outcome,[9],inactive
same,outcome,[10],inactive
O=[N+]([O-])c1c(Cl)c(Cl)cc(Cl)c1Cl,outcome,[1],inactive
same,outcome,[2],inactive
same,outcome,[3],inactive
same,AC50,[4],57.3 µM (active)
same,outcome,[5],inactive
same,outcome,[6],inactive
same,outcome,[7],inactive
same,outcome,[8],inactive
same,outcome,[11],inactive
same,outcome,[12],inactive
same,AC50,[9],0.905 µM (active)
same,outcome,[13],inactive
same,outcome,[14],inactive
Nc1ncc([N+](=O)[O-])s1,outcome,[1],inactive
same,outcome,[2],inactive
same,outcome,[3],inactive
same,AC50,[4],73.2 µM (active)
same,outcome,[5],inactive
same,outcome,[6],inactive
same,AC50,[15],12.2 µM (active)
same,outcome,[16],inactive
same,outcome,[17],inactive
same,outcome,[7],inactive
same,outcome,[8],inactive
same,outcome,[18],inactive
same,outcome,[19],inactive
same,outcome,[9],inactive
same,outcome,[13],inactive
same,outcome,[10],inactive
O=c1[nH]c(=O)[nH]c(=O)[nH]1,outcome,[1],inactive
same,outcome,[2],inactive
same,outcome,[3],inactive
same,outcome,[4],inactive
same,outcome,[5],inactive
same,outcome,[6],inactive
same,outcome,[15],inactive
same,outcome,[16],inactive
same,outcome,[17],inactive
same,outcome,[7],inactive
same,outcome,[8],inactive
same,outcome,[18],inactive
same,outcome,[11],inactive
same,outcome,[12],inactive
same,outcome,[19],inactive
same,outcome,[9],inactive
same,outcome,[13],inactive
same,outcome,[10],inactive
CCCCCCCCc1ccc(O)cc1,outcome,[1],inactive
same,outcome,[2],inactive
same,outcome,[3],inactive
same,AC50,[4],11.2 µM (active)
same,outcome,[4],inactive
same,outcome,[5],inactive
same,outcome,[6],inactive
same,AC50,[15],32.2 µM (active)
same,AC50,[16],37.2 µM (active)
same,AC50,[17],31.9 µM (active)
same,AC50,[20],33.5 µM (active)
same,AC50,[7],24.8 µM (active)
same,outcome,[7],inactive
same,outcome,[8],inactive
same,AC50,[18],35.6 µM (active)
same,outcome,[11],inactive
same,outcome,[12],inactive
same,AC50,[19],8.43 µM (active)
same,AC50,[9],22 µM (active)
same,AC50,[13],7.55 µM (active)
same,outcome,[13],inactive
same,AC50,[14],33.5 µM (active)
same,outcome,[14],inactive
CC(C)CCCCCCOC(=O)c1ccccc1C(=O)OCCCCCCC(C)C,outcome,[1],inactive
same,outcome,[2],inactive
same,outcome,[3],inactive
same,outcome,[4],inactive
same,outcome,[5],inactive
same,outcome,[6],inactive
same,outcome,[15],inactive
same,outcome,[16],inactive
same,outcome,[17],inactive
same,outcome,[7],inactive
same,outcome,[8],inactive
same,outcome,[18],inactive
same,outcome,[19],inactive
same,AC50,[13],1.84 µM (active)
same,outcome,[10],inactive
CC12CC1(C)C(=O)N(c1cc(Cl)cc(Cl)c1)C2=O (stereo not drawn),outcome,[1],inactive
same,outcome,[2],inactive
same,outcome,[3],inactive
same,outcome,[4],inactive
same,outcome,[5],inactive
same,outcome,[6],inactive
same,outcome,[15],inactive
same,outcome,[16],inactive
same,outcome,[17],inactive
same,outcome,[20],inactive
same,outcome,[7],inactive
same,outcome,[8],inactive
same,outcome,[18],inactive
same,outcome,[19],inactive
same,outcome,[9],inactive
same,AC50,[13],2.03 µM (active) and 4.13 µM (active) and 2.07 µM (active)
same,outcome,[13],inactive
same,outcome,[10],inactive
